Test results reported in PubChem BioAssay (NCI).
This is part of a sample that, as a whole, favours compounds with a hit. Of some 79,000 tested, about 15% had one in any assay. The source made the active and inactive calls. Rule as the data show it: active = growth inhibition above about 70%; inactive = the rest.

Key:
[1] = NCI Yeast Anticancer Drug Screen. Data for the rad52 strain (AID 147);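 also: 0% = growth of vehicle-treated control cultures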; details: S. cerevisiae rad52 mutant growth inhibition, stronger effect = higher value
Outline: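 Compounds are applied to a genetically defined yeast strain lacking normal DNA damage repair, and inhibition of growth is expressed relative to cultures given vehicle only.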

[2] = NCI Yeast Anticancer Drug Screen. Data for the wt1 strain (AID 149);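 also: 0% = growth of vehicle-treated wt1 cultures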; details: S. cerevisiae wt1 strain (SPY 50644) growth inhibition, stronger effect = higher value
Outline: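 Vehicle-normalised growth inhibition; strain wt1; compound exposure.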

[3] = NCI Yeast Anticancer Drug Screen. Data for the rad50EPP+ strain (AID 151);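 also: 0% = growth of vehicle-treated control cultures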; details: S. cerevisiae rad50 mutant strain, stronger effect = higher value
Outline: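 Compounds were applied to the rad50EPP+ yeast strain, which bears a defined DNA repair alteration, and growth inhibition was determined relative to vehicle-treated cultures.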

[4] = NCI Yeast Anticancer Drug Screen. Data for the rad50 strain (AID 155);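 also: 0% = growth of vehicle-only cultures of the same strain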; details: S. cerevisiae rad50 strain growth inhibition, stronger effect = higher value
Outline: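 A DNA repair-deficient yeast mutant serves as the test organism; compound-induced growth inhibition is calculated against vehicle-treated cells.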

[5] = NCI Yeast Anticancer Drug Screen. Data for the mec2-1 strain (AID 157); details: S. cerevisiae mec2-1 strain, stronger effect = higher value
Outline: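 Strain: mec2-1 (DNA repair/cell cycle alteration). Compound exposure, then growth measured; inhibition expressed relative to vehicle.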

[6] = NCI Yeast Anticancer Drug Screen. Data for the rad14 strain (AID 159);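 also: 0% = growth of vehicle-treated control cultures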; details: S. cerevisiae rad14 strain growth inhibition, stronger effect = higher value
Outline: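 Vehicle-treated cultures served as the baseline for growth inhibition of a DNA repair-mutant yeast strain exposed to each compound.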

[7] = NCI Yeast Anticancer Drug Screen. Data for the sgs1 mgt1 strain (AID 161);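 also: 0% = growth of cultures given vehicle only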; details: S. cerevisiae sgs1 mgt1 strain, stronger effect = higher value
Outline: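 Genetically altered yeast, compound exposure, growth inhibition relative to vehicle.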

[8] = NCI Yeast Anticancer Drug Screen. Data for the CLN2oe strain (AID 163);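 also: 0% = growth of vehicle-only control cultures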; details: S. cerevisiae CLN2oe strain, stronger effect = higher value
Outline: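 Growth of a genetically modified yeast strain is measured after compound exposure and compared with cultures given vehicle alone.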

[9] = NCI Yeast Anticancer Drug Screen. Data for the cln2 rad14 strain (AID 165);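 also: 0% = growth equal to vehicle treated cultures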; details: S. cerevisiae cln2 rad14 strain, stronger effect = higher value
Outline: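 Compounds are applied to the cln2 rad14 yeast strain, and growth is then compared with that of vehicle-treated cultures to give inhibition.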

[10] = NCI Yeast Anticancer Drug Screen. Data for the bub3 strain (AID 167); details: S. cerevisiae bub3 mutant strain, stronger effect = higher value
Outline: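 Inhibition values come from growth of compound-treated mutant yeast normalised to vehicle-treated controls.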

[11] = NCI Yeast Anticancer Drug Screen. Data for the wt2 strain (AID 169);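 also: 0% = growth of vehicle-treated yeast cultures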; details: S. cerevisiae wt2 strain growth inhibition, stronger effect = higher value
Outline: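 This strain belongs to a panel of yeast strains with defined genetic alterations in DNA damage repair or cell cycle control. Compounds are applied, and growth inhibition is measured against vehicle-treated cultures.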

[12] = NCI Yeast Anticancer Drug Screen. Data for the sgs1 strain (AID 173);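 also: 0% = growth of vehicle-only control cultures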; details: S. cerevisiae sgs1 mutant, stronger effect = higher value
Outline: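 Growth of a yeast strain bearing a defined genetic alteration is measured after compound treatment. Inhibition is expressed relative to vehicle-only controls.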

[13] = NCI Yeast Anticancer Drug Screen. Data for the mlh1 rad18 strain (AID 175); details: S. cerevisiae mlh1 rad18 strain growth inhibition, stronger effect = higher value
Outline: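 Read-out is yeast growth inhibition, calculated against vehicle-only controls. The compound was applied to a strain engineered with DNA damage repair alterations.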

[14] = NCI Yeast Anticancer Drug Screen. Data for the rad18 strain (AID 177); details: S. cerevisiae rad18 mutant growth inhibition, stronger effect = higher value
Outline: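 Growth of the mutant yeast strain after compound exposure, normalised to vehicle-only cultures.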

[15] = at 5.0 µM (retest, dose inferred, filed as 0.5)
[16] = at 50.0 µM (retest, dose inferred, filed as 5.0)

Measured: growth inhibition

CC1(C)N=C(N)N=C(N)N1c1cccc(N)c1.[Sn]
inactive: [1]; at 1.2 µM 18% | [1]; at 3.7 µM 21% | [1]; at 11.0 µM 19% | [1]; at 33.0 µM 24% | [1]; at 100.0 µM 43% | [2]; at 1.2 µM 21% | [2]; at 3.7 µM 17% | [2]; at 11.0 µM 17% | [2]; at 33.0 µM 29% | [2]; at 100.0 µM 47% | [3]; at 1.2 µM -2% | [3]; at 3.7 µM -3% | [3]; at 11.0 µM -1% | [3]; at 33.0 µM -5% | [3]; at 100.0 µM -7% | [4]; at 1.2 µM 5% | [4]; at 3.7 µM 6% | [4]; [15] 24% | [4]; at 11.0 µM 6% | [4]; at 33.0 µM 24% | [4]; [16] 36% | [4]; at 50.0 µM 9.35% | [4]; at 100.0 µM 36% | [5]; at 1.2 µM 2% | [5]; at 3.7 µM 6% | [5]; [15] 7% | [5]; at 11.0 µM 2% | [5]; at 33.0 µM 15% | [5]; [16] 28% | [5]; at 50.0 µM -20.9% | [5]; at 100.0 µM 33% | [6]; at 1.2 µM 5% | [6]; at 3.7 µM 9% | [6]; at 11.0 µM 7% | [6]; at 33.0 µM 18% | [6]; at 100.0 µM 34% | [7]; [15] 45% | [7]; at 50.0 µM 1.7% | [8]; at 1.2 µM -10% | [8]; at 3.7 µM -1% | [8]; at 11.0 µM -3% | [8]; at 33.0 µM -2% | [8]; at 100.0 µM -7% | [9]; [15] 5% | [9]; [16] 28% | [9]; at 50.0 µM -12.1% | [10]; at 1.2 µM -8% | [10]; at 3.7 µM -13% | [10]; [15] 9% | [10]; at 11.0 µM -18% | [10]; at 33.0 µM 4% | [10]; [16] 29% | [10]; at 50.0 µM 5.75% | [10]; at 100.0 µM 17% | [11]; at 1.2 µM -3% | [11]; at 3.7 µM -4% | [11]; at 11.0 µM -1% | [11]; at 33.0 µM 0% | [11]; at 100.0 µM 1% | [12]; at 1.2 µM 14% | [12]; at 3.7 µM 20% | [12]; at 11.0 µM 19% | [12]; at 33.0 µM 26% | [12]; at 100.0 µM 52% | [13]; [15] 43% | [13]; at 50.0 µM -49.6% | [14]; at 1.2 µM -3% | [14]; at 3.7 µM 2% | [14]; at 11.0 µM 4% | [14]; at 33.0 µM 17% | [14]; at 100.0 µM 35%
active: [7]; [16] 90% | [13]; [16] 78%
